# Screening data as filed in PubChem BioAssay.
# tim10-1 inh – growth inhibitors of tim10-1 mutant yeast, primary screen, luminescence, uHTS | S. cerevisiae tim10-1 ts strain growth, BacTiter-Glo, 24 h | inhibition, % at 20 µM | 330,000 tested, 2.2% active;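 active = inhibition of at least 40%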;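 also: mutant grown at 25 °C; 0% = DMSO wells with yeast and 100% = wells holding no yeast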
# NLRP3 yeast inh – NALP3 inflammasome inhibitors in reconstituted yeast, primary screen, luminescence, uHTS; Yeast reconstituted NLRP3/ASC/caspase-1, beta-gal luminescence, 24 h; inhibition, % at 10 µM; 330,000 tested, 0.39% active;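 active = inhibition of 50% or more; inactive = inhibition below 50%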;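 also: plate controls were induced DMSO wells for no effect and uninduced yeast grown without galactose for full effect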
# PfHsp90 yeast 2 – growth inhibition of PfHsp90-expressing yeast, primary screen, antimalarial PfHsp90 inhibitor project, S. cerevisiae, BacTiter-Glo luminescence, single point, set 2; inhibition, % at 9.4 µM; AID 504621, 2011; 310,000 tested, 0.32% active; BacTiter-Glo ATP, 48 h; yeast lacking PDR1 and PDR3 efflux regulators;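 active = every replicate shows inhibition above about 80%, whatever the replicate mean, limit read from the data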;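 also: 0% = DMSO neutral controls and 100% = 20 µM radicicol positive controls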
# SKKanGAS inh – S. pyogenes SKKanGAS growth inhibitors in kanamycin, primary screen, streptokinase expression inhibitor project, SKKanGAS strain, BacTiter-Glo luminescence; AID 1662, 2009; 300,000 tested, 1.3% active; 6 h; inhibition, % at 7.5 µM;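 active = mean replicate score, as percent of positive control median, at least 50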;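 also: strain carries kanamycin resistance gene driven by streptokinase promoter and grows in 40 µg/ml kanamycin; loss of luminescence reflects streptokinase promoter inhibition or plain growth inhibition; 0% = median of DMSO wells and 100% = positive control at its reference dose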
# TIM10 inh – growth inhibitors of isogenic TIM10 control yeast, primary screen, counter-screen for tim10-1 yeast inhibitor project, luminescence, uHTS. S. cerevisiae TIM10 strain growth, BacTiter-Glo luminescence, 24 h. inhibition, % at 10 µM. 330,000 tested, 1.4% active. AID 463195, 2010;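 active = inhibition of 40% or more at the single tested concentration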;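 also: wild-type TIM10 isogenic control strain grown at permissive 25 °C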
# tim23-1 inh – growth inhibitors of tim23-1 mutant yeast, primary screen, luminescence, uHTS; inhibition, % at 20 µM; 330,000 tested, 1.3% active; S. cerevisiae tim23-1 growth, BacTiter-Glo luminescence, 24 h; AID 463212, 2010;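 active = growth inhibition of the mutant yeast at or above 50%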;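 also: temperature-sensitive mutant grown at 25 °C; plate controls were DMSO-treated mutant yeast for no effect and medium wells lacking yeast for full effect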
# tim10 confirm – growth inhibitors of wild-type TIM10 yeast, confirmation, counter-screen for tim10-1 synthetic lethality project, single concentration, luminescence, S. cerevisiae; S. cerevisiae tim10 strain growth, BacTiter-Glo luminescence, 24 h; 4,600 tested, 63% active; inhibition, % at 10 µM; shares compounds with TIM10 inh;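 active = inhibition of yeast growth at or above a set limit in either of two replicates at 10 µM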;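 also: this counterscreen used the strain with wild-type TIM10; 0% = yeast with DMSO and 100% = medium wells lacking yeast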
# The depositor's hits bear a star; . = not tested or not shown. Sampled rows, rich in hits. Any-hit rate of the full collection: about 4.6%.
SMILES,tim10-1 inh,NLRP3 yeast inh,PfHsp90 yeast 2,SKKanGAS inh,TIM10 inh,tim23-1 inh,tim10 confirm
CC(C)(C)n1nnnc1C(c1cccs1)N(Cc1ccc(Cl)cc1)CC1CCCO1 (stereo not given),35.2,3.3,-22.4,18.3,41.1*,40.5,-19.0
Cc1cccc(NC(=O)c2ccc([N+](=O)[O-])cc2Cl)n1,9.6,13.7,-17.6,-10.3,9.7,14.3,.
CC1CCCN(C(=O)C2CCN(S(=O)(=O)c3ccccc3)CC2)C1 (stereo not given),2.9,3.5,-11.1,.,-6.2,-1.1,.
COc1cccc(-c2ccc(SCC(=O)c3ccccc3)nn2)c1,22.5,-58.8,-107.6,-5.1,41.7*,11.8,42.0*
Cc1ccc(S(=O)(=O)N(C)CC(=O)O/N=C(\N)c2ccccn2)cc1,16.3,-0.3,4.4,-3.8,0.1,15.5,.
CCCn1c(C(C)NC(=O)c2ccccc2)nc2ccccc21 (stereo not given),.,.,31.9,5.0,.,.,.
CC1(c2nnc(-c3ccncc3)o2)CC(c2c(Cl)cccc2Cl)=NO1 (stereo not given),-18.4,13.9,.,-5.7,-34.1,1.3,.
CC(=O)Nc1ccc(-c2nnn(CC(=O)c3ccccc3)n2)cc1Cl,-3.2,-3.3,0.3,-0.8,47.1*,19.6,35.8*
CC(=O)NC/C(C)=N\Nc1ccc([N+](=O)[O-])cc1,30.8,23.4,-5.6,6.6,48.7*,4.7,-33.2
O=C(COc1ccc(Cl)cc1)Nc1ccc2c(c1)CCC2,-7.6,47.8,11.7,-5.3,40.5*,37.0,-20.8
Cc1ccc(N2C(=O)N(CC(=O)NCc3ccccc3Cl)C(=O)C2C)cc1 (stereo not given),6.9,-6.3,-0.9,0.7,-10.9,11.9,.
CCC(CO)Nc1ncnc2c1cnn2-c1ccc(Cl)cc1 (stereo not given),19.2,16.3,12.5,-6.1,-12.3,12.9,.
O=C(CCN1C(=O)c2ccccc2C1=O)NC(=S)Nc1cccc(Cl)c1,7.9,26.4,-11.5,-2.9,40.6*,1.0,25.2
CC(C)(C)c1ccccc1NC(=S)NC1CCCC1,32.5,38.6,21.0,-0.8,23.1,38.6,.
O=C(Nc1ccc(Cl)cn1)c1ccc(Oc2ccccc2)cc1,-5.1,34.5,5.4,4.3,74.7*,12.3,17.4
[S-]c1nnc(-c2ccc(Br)cc2)n1-c1ccccc1.[Zn+2],3.3,16.0,1.4,-3.0,3.3,14.1,.
Cc1c(/C=N/NC(=O)c2ccccc2O)c2ccccn2c1C(=O)c1ccc(F)cc1,10.0,26.4,-4.8,29.3,-1.1,17.7,.
O=C(Nc1ccc2ccccc2c1)C(c1ccccc1)C1CCCC1 (stereo not given),19.6,16.9,-11.5,2.5,44.0*,7.2,23.6
O=C(C1CCOCC1)N1CCCC(N2CCN(c3ccc(F)cc3)CC2)C1 (stereo not given),-8.1,6.0,-2.3,-4.9,3.1,-15.7,.
Cc1cc(Nc2ccc(Br)cc2)nc(-c2ccccc2O)n1,34.4,17.0,-24.8,17.7,43.0*,45.5,49.0*
Cc1ccccc1NS(=O)(=O)c1ccc(NC(=O)CSCc2ccc(Br)cc2)cc1,36.8,14.6,-23.1,6.0,41.2*,45.2,28.1
CCCc1ccc(Oc2cn[nH]c2-c2ccc(O)c(C)c2O)cc1,-191.1,43.4,141.6*,88.5*,71.4*,-276.8,70.8*
O=C1OCCC1Sc1nc2ccccc2c(=O)n1-c1ccc(F)cc1 (stereo not given),19.2,-3.6,14.7,-12.2,2.9,7.3,.
O=C(Cc1cccs1)Nc1cc(SCCO)cc([N+](=O)[O-])c1,8.7,13.5,30.0,-12.0,-0.9,7.8,.
CC(=O)OC1C=CCC2C(=O)c3cccc(O)c3C(O)C12 (stereo not given),.,.,-9.6,.,.,.,.
SMILES,tim10-1 inh,NLRP3 yeast inh,PfHsp90 yeast 2,SKKanGAS inh,TIM10 inh,tim23-1 inh,tim10 confirm
O=C(NNS(=O)(=O)c1ccccc1[N+](=O)[O-])c1cccnc1,-10.2,8.8,3.7,-0.6,-20.7,3.5,.
COc1ccc(/C=N/Nc2nc(-c3cccnc3)nc3ccccc23)cc1OC,25.9,-7.3,10.8,2.5,17.3,42.1,.
Cc1c(Cl)cccc1NC(=S)NCc1ccccc1,30.4,7.9,3.6,27.7,46.1*,27.8,20.7
COc1cccc(C(=O)NC2CC(C)(C)NC(C)(C)C2)c1OC,-4.6,14.3,0.7,-0.8,60.5*,5.5,12.0
CC(=O)c1cccc(NC(=S)NCCCCc2ccccc2)c1,27.6,11.3,9.5,5.1,41.1*,33.0,-15.8
S=C(Nc1cccc(Br)c1)c1ccccc1,37.6,38.2,-7.2,-23.5,43.2*,44.9,44.0*
Cc1cc(C)c(S(=O)(=O)N2CCN(c3ccccn3)CC2)c(C)c1,27.5,44.1,-12.3,.,4.2,44.4,.
Cc1cccc(C=Nc2ccc3c4c(cccc24)CC3)c1O,38.2,25.3,-10.4,-5.0,24.5,37.5,.
CCCCCNCC(=O)Nc1cccc(C(=O)Nc2cccc(C(F)(F)F)c2)c1,19.6,4.7,.,5.3,27.8,-1.1,.
CN(CCc1cn[nH]c1)C(=O)C1CCC(=O)N(CC2CCCCC2)C1 (stereo not given),-13.2,8.1,3.2,-4.9,-1.2,15.6,.
O=[N+]([O-])C(=C1Nc2ccccc2N1)/C(Cl)=C(/Cl)Br,25.6,-8.1,4.2,-0.2,57.1*,37.2,41.0*
S=c1[nH]c(-c2ccccc2)cn1-c1ccccc1,36.2,32.0,-47.0,-5.1,46.3*,46.2,48.9*
O=c1c2cnn(-c3ccccc3)c2nc(-c2ccco2)n1-c1ccccc1,28.0,28.5,-18.8,.,29.2,47.8,.
N#Cc1ccc(COC(=O)c2cnc3ccccc3n2)cc1,-0.7,10.1,9.8,-2.0,-10.1,-5.7,.
CC(=O)C[C@H](O)CC(=O)[C@H]1OC(=O)CCCCCCCCc2ccccc21,15.8,2.4,4.9,.,13.5,32.9,.
CCCCCCOC(=O)Sc1nc2ccccc2o1,-18.9,21.9,128.4*,2.0,76.9*,37.8,72.0*
O=C(Nc1ccc(S(=O)(=O)N2CCCCCC2)cc1)c1ccc(Br)o1,39.6,16.1,-43.4,9.5,55.7*,40.2,49.6*
COc1ccc(/C=N/NC(=O)Cc2ccc(Cl)cc2)cc1OC,-12.4,3.6,-9.8,1.2,31.1,-20.9,.
